L3MBTL1 block: blocks human L3MBTL1 | AlphaScreen L3MBTL1–H3K9me1 peptide binding | 230,000 tested, 0.66% active | Potency, µM (highest dose often 57.1 µM), for the others: top-dose activity, negative = inhibition, most hits filed as inhibitors | Q9Y468; also: % is scaled to controls: 0 for no effect and ±100 for the full control effect; nearly all actives have a fitted effect of over 60% in size
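AlphaScreen assay: L3MBTL1 (50 nM final) was preincubated 30 min at room temperature with biotinylated H3(1-15)K9me1 peptide (75 nM final), then 30 min with library compounds; streptavidin donor and nickel chelate acceptor beads (10 ug/mL final) added, 30 min dark.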
Sfp inh: inhibitors of Bacillus subtilis Sfp phosphopantetheinyl transferase; Q9F4F7; Biochemical Sfp PPTase activity, qHTS; Potency, µM, inactives show largest response in the series, negative = inhibition, actives largely listed as inhibitors; 310,000 tested, 3.5% active;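 also: the enzyme is Sfp with the accession as filed and its product quenches rhodamine fluorescence; 0% = enzyme reaction without inhibitor and -100% = no enzyme wells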
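Reaction rates are the 30-min fluorescence difference (ex 525, em 598 nm) in wells containing 15 nM Sfp, 5 uM rhodamine-CoA and 12.5 uM BHQ-2-YbbR at pH 7.6 with 10 mM MgCl2.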
BAZ2B block: blocks human BAZ2B; 360,000 tested, 4.4% active; AlphaScreen BAZ2B-H3K14Ac peptide displacement; Q9UIF8; AID 504333; Potency, µM (series often up to 114 µM), without a hit: at the highest dose activity change, negative = inhibition, most hits filed as inhibitors; also: % is scaled to controls: 0 for no effect and ±100 for the full control effect; nearly all actives have a fitted effect of over 60% in size
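AlphaScreen displacement of biotin-H3(5-23)K14Ac peptide (50 nM final) from BAZ2B (50 nM final) in PBS pH 7.4, 0.01% Tween-20; complex preformed 30 min RT, then compounds (top 110 uM) 30 min RT, beads 20 min dark.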
JMJD2A Tudor: inhibitors of human JMJD2A Tudor domain; Potency, µM (highest dose often 114 µM), without a hit: at the top dose activity change, negative = inhibition, usual class: inhibitors; O75164; 390,000 tested, 4.4% active; AID 504339; AlphaScreen JMJD2A-Tudor / H3K4me3 peptide binding; also: % is scaled to controls: 0 for no effect and ±100 for the full control effect; nearly all actives have a fitted effect of over 50% in size
Target sequence (O75164 whole entry, looked up, the tested form may be a part): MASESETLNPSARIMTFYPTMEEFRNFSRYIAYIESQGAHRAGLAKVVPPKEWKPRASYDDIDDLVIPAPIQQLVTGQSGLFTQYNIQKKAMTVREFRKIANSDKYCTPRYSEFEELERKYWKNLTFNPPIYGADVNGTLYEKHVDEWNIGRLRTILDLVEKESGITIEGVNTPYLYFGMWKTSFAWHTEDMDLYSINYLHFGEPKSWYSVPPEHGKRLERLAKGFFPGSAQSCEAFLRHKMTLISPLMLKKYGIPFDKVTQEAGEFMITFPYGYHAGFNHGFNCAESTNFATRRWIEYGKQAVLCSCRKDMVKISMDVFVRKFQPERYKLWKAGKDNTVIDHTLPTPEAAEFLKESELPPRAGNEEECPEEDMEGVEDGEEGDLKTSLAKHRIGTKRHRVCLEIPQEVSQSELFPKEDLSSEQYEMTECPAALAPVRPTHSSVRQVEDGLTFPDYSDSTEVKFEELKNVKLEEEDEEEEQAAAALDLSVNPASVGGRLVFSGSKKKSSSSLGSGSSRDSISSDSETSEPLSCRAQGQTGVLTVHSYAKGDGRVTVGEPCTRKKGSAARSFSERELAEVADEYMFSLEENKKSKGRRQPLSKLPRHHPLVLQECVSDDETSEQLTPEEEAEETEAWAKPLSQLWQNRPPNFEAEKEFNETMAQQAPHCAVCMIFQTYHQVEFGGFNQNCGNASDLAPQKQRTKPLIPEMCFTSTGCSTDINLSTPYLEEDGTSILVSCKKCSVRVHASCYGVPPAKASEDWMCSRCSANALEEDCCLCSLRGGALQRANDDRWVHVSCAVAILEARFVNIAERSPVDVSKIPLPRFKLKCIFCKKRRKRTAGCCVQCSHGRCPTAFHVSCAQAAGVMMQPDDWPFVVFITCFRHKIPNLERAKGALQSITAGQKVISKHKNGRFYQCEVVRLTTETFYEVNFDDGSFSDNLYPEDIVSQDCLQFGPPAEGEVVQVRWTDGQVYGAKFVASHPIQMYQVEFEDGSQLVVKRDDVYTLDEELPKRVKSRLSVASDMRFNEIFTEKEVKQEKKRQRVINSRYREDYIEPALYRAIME
HP1b chromo inh: blocks HP1-beta chromodomain binding to methylated histone tails; AlphaScreen HP1-beta / biotin-H3K9me3 peptide binding; 390,000 tested, 0.56% active; Potency, µM (top dose mostly 114 µM), without a hit: top-dose activity change, negative = inhibition, actives largely listed as inhibitors; AID 540317; P83916; also: nearly all actives have a fitted effect of over 70% in size
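Compound inhibition of the preformed complex between 50 nM HP1-beta and 50 nM biotinylated H3K9me3 peptide was read by AlphaScreen. Buffer was PBS pH 7.4 with 0.01% Tween-20. Incubations ran 30 min at room temperature, with 10 ug/mL donor/acceptor beads.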
G9a inh: G9a (human) methyltransferase inhibition; Q96KQ7; 350,000 tested, 8.8% active; G9a H3K9 monomethylation, AlphaScreen, 2 h; Potency, µM (highest dose often 102 µM), for inactives: at the top dose activity, negative = inhibition, most hits filed as inhibitors; also: % is scaled to controls: 0 for no effect and ±100 for the full control effect; nearly all actives have a fitted effect of over 75% in size
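G9a (20 nM) was preincubated 15 min with compound, then reacted 2 h at room temperature with 500 nM biotin-H3K9 peptide and 20 µM SAM. Monomethyl-H3K9 detected by AlphaScreen using anti-H3K9me1 antibody.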
Starred values were filed as active, the others as inactive; ? = inconclusive; . = not tested or not shown; ! = repeats disagree; [ ] = remark or other dose. Hits are enriched below; roughly 12% of the tested compounds scored in any of these assays. Calls follow the shape of the dose curve; as a rule, active = well fitted curve in the direction sought with a large enough effect; inconclusive = small, poorly fitted or top-dose-only effect, or another doubt; inactive = no such curve, though single readings can be large; an effect the other way counts as inactive or inconclusive. Potency is read from the fitted curve at half-maximal effect.

SMILES	L3MBTL1 block	Sfp inh	BAZ2B block	JMJD2A Tudor	HP1b chromo inh	G9a inh
O=C(OCC#CCSc1nnc(-c2cccc3ccccc23)o1)c1ccc(OC(F)(F)F)cc1	.	.	.	15.6%	.	.
COC(=O)N/N=C/c1cc(C)n(-c2cccc3ccccc23)c1C	-13.5%	-9.6%	79.4µM*	?	?	-17.4%[59 µM]
Cn1cccc1Cc1nnc(SCC(=O)Nc2cccc(F)c2)n1CCc1ccccc1	-9.6%	-24.7%	50.1µM*	-32.4%	-11.0%	44.7µM*
CC(=O)c1cccc(NC(=O)CCS(=O)(=O)c2cccc3nsnc23)c1	.	56.2µM*	-3.6%	-27.5%[57.1 µM]	-38.0%	10µM*
CCSc1ccccc1C(=O)Nc1ccc(-c2nc3ccccc3s2)c(O)c1	.	.	7.8%	1.3%	37.4%[57 µM]	17.3%[59 µM]
c1cncc(CNc2ncncc2-c2ccoc2)c1	.	79.4µM*	.	.	.	-14.0%[0.501 µM]
Cc1nc(N2CCN(c3ccccc3O)CC2)c2c(-c3ccccc3)csc2n1	.	-7.7%	39.8µM*	?	?	?
O=C(NCCOc1ccc(F)cc1)C1CCC(=O)N(CCN2CCOCC2)C1 (centres undefined)	.	11.9%	-33.8%	2.2%	-10.9%	44.7µM*
O=C(NCCN1CCOCC1)c1cc(-c2ccc(F)cc2)nc2ccccc12	10.3%	.	7.8%	-9.7%	8.8%	18.3%[2.33 µM]
COc1ccc(/C=N/Nc2nc3ccccc3[nH]2)cc1OC	-3.8%	22.4µM*	-38.9%	-23.2%	5.6%	-9.5%[59 µM]
CN1CCN(c2ncc3ncc(=O)n(-c4ccccc4)c3n2)CC1	.	18.2%	.	.	.	23.5%[0.501 µM]
CC(C)C[C@H](NC(=O)[C@H](CC(C)C)NC(=O)[C@@H](Cc1c[nH]c2ccccc12)NC(=O)[C@H](Cc1ccccc1)NC(=O)[C@@H](Cc1c[nH]c2ccccc12)NC(=O)[C@H](CCC(N)=O)NC(=O)[C@H](CCC(N)=O)NC(=O)[C@@H]1CCCN1C(=O)[C@H](CCCCN)NC(=O)[C@@H]1CCCN1C(=O)[C@H](N)CCCN=C(N)N)C(N)=O	.	-5.4%	.	.	.	.
O=C(COC(=O)c1ccccn1)Nc1ccccc1Cl	-4.2%	?	?	31.6µM*	-0.6%	10µM*
CCOC(=O)c1cc2c(ccn2-c2ccc(F)cc2)n1CC(=O)N(CC)CC	-23.9%	?	?	?	-8.7%	?
C#CCOCCOCCOCCNc1nc(N2CCN(C(=O)C([C@@H](C)O)n3cc([C@@H](N)CCCCN)nn3)CC2)nc(N2CCN(C(=O)[C@H](CCCN=C(N)N)n3cc(C(N)[C@@H](C)CC)nn3)CC2)n1 (some centres undefined)	0.8%	.	.	56.2µM*	18.6%	.
CCC(=O)Nc1ccc(C2=Nn3c(nnc3C(C)C)SC2)cc1	.	?	2.3%	-1.3%	-12.4%	14.1µM*
Cc1ccc(NC(=O)CN2CCCN(Cc3cc(C)ccc3C)S2(=O)=O)c(Cl)c1	.	.	-13.6%	-8.6%	31.9%	-22.0%[59 µM]
O=C(O)Cn1cc(/C=C/[N+](=O)[O-])c2ccccc21	-10.7%	-13.1%	-30.5%	-22.6%[57.1 µM]	-5.6%	56.2µM*
CCCSc1nnc2c(n1)OC(c1cccs1)Nc1ccc(Br)cc1-2 (centres undefined)	.	.	-33.2%	?	26.9%	?
CCc1ccc(S(=O)(=O)c2nnn3c2nc(Nc2cc(OC)cc(OC)c2)c2cc(Cl)ccc23)cc1	.	.	3.1%	-10.2%	15.1%	-4.0%[59 µM]
Cc1cc(C(=O)c2ccccc2)cc(C)c1O	.	.	.	-3.4%	25.1%	.
CCC(=O)O[C@@]1(C(=O)CCl)[C@@H](C)C[C@@H]2[C@H]3CCC4=CC(=O)C=C[C@@]4(C)[C@]3(F)[C@@H](O)C[C@@]21C	.	5.7%	.	.	.	27.5%[21.5 µM]
CN(C(=O)CSc1nc2ccccc2n1CC(=O)NCc1ccc(F)cc1)c1ccc(F)cc1	.	.	1.0%	-14.6%	15.3%	-0.9%[59 µM]
O=C(Nc1cc(S(=O)(=O)N2CCOCC2)ccc1N1CCCC1)C1CC1	4.3%	-11.0%	-21.0%	-4.1%	18.8%	39.8µM*
CCc1ccc(-c2nc(-c3cc4ccccc4oc3=O)sc2C)cc1	.	.	39.3%	13.3%	40.8%	65.2%[59 µM]
CCCCOC(=O)CSc1nc2c(c(=O)[nH]c(=O)n2C)n1C/C=C(\C)Cl	25.4%	-3.0%	8.0%	-0.3%	-8.6%	15.8µM*
CCOC(=O)CN1NC2(CCCCCCC2)NC1=S	-1.8%	39.8µM*	-20.7%	28.2µM*	40.6%	2.24µM*
CCC1CCCCN1C(=O)Cn1c(=O)n(CCCCCC(=O)NCc2ccccc2Cl)c(=O)c2sccc21 (centres undefined)	.	.	-2.5%	-17.7%	10.6%	-4.5%[59 µM]
O=C(Nc1ccc(N2CCCC2)cc1)c1ccc2ccccc2c1	-11.4%	-1.2%	0.8%	-10.4%	11.3%	6.31µM*
COc1cc(NC(=O)Cn2c(=O)n(Cc3ccccc3OC)c(=O)c3cccnc32)cc(OC)c1	.	.	3.6%	-6.2%	16.3%	-13.3%[59 µM]

Bioassay records (PubChem BioAssay)
